The nature of experiment [1]: qHTS assay to identify aromatase inhibitors - cell viability counter screen (AID 743084).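 Also: cells stimulated with testosterone during compound exposure; nearly all actives have a fitted effect of over 55% in size.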 Also: potency is read from the fitted curve at half-maximal effect. On the technique in general: Quantitative high-throughput screening tests each substance at several concentrations.
The target of experiment [2] is Aryl hydrocarbon receptor (Homo sapiens) (UniProt P35869). In words: qHTS assay to identify small molecule that activate the aryl hydrocarbon receptor (AhR) signaling pathway (AID 743085).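 Also: HG2L7.5c1 human HepG2 liver cells with stably integrated DRE-driven firefly reporter; series mostly up to about 70 µM; nearly all actives have a fitted effect of over 15% in size.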 The procedure, abridged: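 Reporter assay in engineered HepG2 line HG2L7.5c1, whose plasmid carries twenty dioxin responsive elements upstream of firefly luciferase. Treatment lasted 24 h at 37C; ONE-Glo luminescence gauged induction.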
Chain of Aryl hydrocarbon receptor (Homo sapiens) (P35869 whole entry, looked up): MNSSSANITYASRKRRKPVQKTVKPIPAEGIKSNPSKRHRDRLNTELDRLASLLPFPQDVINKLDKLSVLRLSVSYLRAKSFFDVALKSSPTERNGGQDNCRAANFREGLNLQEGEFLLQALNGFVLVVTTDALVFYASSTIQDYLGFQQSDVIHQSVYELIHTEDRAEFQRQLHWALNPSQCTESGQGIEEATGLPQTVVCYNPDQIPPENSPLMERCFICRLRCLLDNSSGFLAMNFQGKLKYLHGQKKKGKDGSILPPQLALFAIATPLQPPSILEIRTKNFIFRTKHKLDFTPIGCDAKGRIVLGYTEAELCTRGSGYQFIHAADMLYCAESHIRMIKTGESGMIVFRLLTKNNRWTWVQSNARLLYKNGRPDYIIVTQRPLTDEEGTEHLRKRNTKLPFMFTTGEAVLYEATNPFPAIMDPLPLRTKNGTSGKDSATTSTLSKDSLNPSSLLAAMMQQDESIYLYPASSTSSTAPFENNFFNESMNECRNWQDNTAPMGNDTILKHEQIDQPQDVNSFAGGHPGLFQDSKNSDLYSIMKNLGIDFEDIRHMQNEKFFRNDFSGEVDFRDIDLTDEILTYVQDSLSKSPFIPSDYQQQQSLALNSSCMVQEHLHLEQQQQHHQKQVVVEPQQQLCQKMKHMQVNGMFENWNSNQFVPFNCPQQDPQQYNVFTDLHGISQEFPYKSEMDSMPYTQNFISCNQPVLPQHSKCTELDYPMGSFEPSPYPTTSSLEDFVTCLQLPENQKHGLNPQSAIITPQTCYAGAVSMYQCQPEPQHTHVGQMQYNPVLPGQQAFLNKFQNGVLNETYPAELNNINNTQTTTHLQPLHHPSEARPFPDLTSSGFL

The target in experiment [3] is Peroxisome proliferator-activated receptor gamma (Homo sapiens) (UniProt P37231). The experiment can be described thus: qHTS assay to identify small molecule agonists of the peroxisome proliferator-activated receptor gamma (PPARg) signaling pathway (AID 743094; active = well fitted activation curve with a large enough effect in the signal ratio in the repeat runs, not every such curve was filed as active; the % refers to the signal ratio). The method, boiled down: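 Following 5 h plating at 37C, PPARg-bla HEK293H cells receive compound or DMSO for 17 h; fluorescence intensity is recorded after LiveBLAzer B/G loading for 1 h at room temperature.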
Chain of Peroxisome proliferator-activated receptor gamma (Homo sapiens) (P37231 whole entry, looked up): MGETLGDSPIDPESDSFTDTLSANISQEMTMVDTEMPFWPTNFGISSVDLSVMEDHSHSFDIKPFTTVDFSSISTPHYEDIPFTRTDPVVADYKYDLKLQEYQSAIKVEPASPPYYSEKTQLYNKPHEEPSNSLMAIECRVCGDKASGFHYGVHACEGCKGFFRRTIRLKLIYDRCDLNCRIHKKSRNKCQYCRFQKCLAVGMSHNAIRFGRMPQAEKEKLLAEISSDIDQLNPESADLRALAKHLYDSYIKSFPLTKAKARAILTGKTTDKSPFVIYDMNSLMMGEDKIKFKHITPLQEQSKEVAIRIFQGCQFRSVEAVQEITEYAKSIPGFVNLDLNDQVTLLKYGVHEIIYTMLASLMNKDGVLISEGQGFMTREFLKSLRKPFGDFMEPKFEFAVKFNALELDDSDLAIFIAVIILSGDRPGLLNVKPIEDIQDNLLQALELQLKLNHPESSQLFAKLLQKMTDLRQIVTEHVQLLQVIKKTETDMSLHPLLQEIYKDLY

Experiment [4] has the same target. In words: qHTS assay to identify small molecule antagonists of the peroxisome proliferator-activated receptor gamma (PPARg) signaling pathway (AID 743191; calls by dose curve; also: series mostly up to about 63 µM; nearly all actives have a fitted effect of over 30% in size). The procedure, abridged:
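GeneBLAzer PPARg UAS-bla HEK293H cells carrying a UAS-driven beta-lactamase reporter were plated at 3000 cells/well, preincubated 5 h at 37C, then given compound for 17 h at 37C; LiveBLAzer B/G FRET substrate was read after 1 h at room temperature.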

The nature of experiment [5]: qHTS assay to identify small molecule antagonists of the peroxisome proliferator-activated receptor gamma (PPARg) signaling pathway - cell viability counter screen (AID 743194). Also: nearly all actives have a fitted effect of over 55% in size. As to conditions: Potency: co-treated with 50 nM rosiglitazone. The procedure, abridged:
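PPARg-UAS-bla HEK293H cells were plated, rested 5 h at 37 C, then treated with compounds plus rosiglitazone (50 nM final) for 17 h at 37 C; viability was then read by CellTiter-Glo luminescence after 30 min at room temperature.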

A short description of experiment [6]: qHTS assay for small molecule agonists of the antioxidant response element (ARE) signaling pathway (AID 743202; active = well fitted activation curve with a large enough effect in the signal ratio in the repeat runs, not every such curve was filed as active; the % refers to the signal ratio; also: potency is read from the fitted curve at half-maximal effect). The procedure, abridged:
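Read-out: LiveBLAzer B/G FRET substrate fluorescence after 2 h at room temperature, following 16 h compound treatment at 37 C of HepG2 cells carrying an ARE-driven beta-lactamase reporter.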

Experiment [7] is described as follows: qHTS assay for small molecule agonists of the antioxidant response element (ARE) signaling pathway - cell viability counter screen (AID 743203; calls by dose curve; also: nearly all actives have a fitted effect of over 55% in size). The procedure, abridged:
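Compounds in DMSO were pinned onto ARE-bla HepG2 cells plated 5 hrs earlier at 2,000 cells/well. Sixteen hours later at 37C/5% CO2, CellTiter-Glo was added and luminescence measured after 30 min at room temperature.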

Experiment [8] is described as follows: qHTS assay for small molecule activators of the heat shock response signaling pathway - cell viability counter screen (AID 743209). Also: nearly all actives have a fitted effect of over 50% in size. The procedure, abridged:
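Counter screen for cytotoxicity in HeLa HSE-bla reporter cells. Treatment was 5 h at 37 C; viability was detected by luminescent ATP assay (CellTiter-Glo) in the same wells as the beta-lactamase read.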

Experiment [9] is described as follows: qHTS assay for small molecule activators of the heat shock response signaling pathway (AID 743210; active = well fitted activation curve with a large enough effect in the signal ratio in the repeat runs, with a control signal flat, not every such curve was filed as active; the % refers to the signal ratio; also: series mostly up to about 63 µM). The method, boiled down:
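HSE-bla HeLa cells (beta-lactamase reporter under heat shock response elements) were exposed to compounds for 5 h at 37 C, then loaded with LiveBLAzer B/G FRET substrate for 2.5 h at room temperature before fluorescence reading.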

Experiment [10] concerns the target Peroxisome proliferator-activated receptor delta (Homo sapiens) (UniProt Q03181). In words: qHTS assay to identify small molecule agonists of the peroxisome proliferator-activated receptor delta (PPARd) signaling pathway (AID 743212; calls by dose curve). The procedure, abridged: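 GeneBLAzer PPARd UAS-bla HEK293H cells (beta-lactamase reporter under UAS control), plated and rested 5 h at 37 C, then exposed to compounds in DMSO at 37 C; LiveBLAzer B/G FRET substrate added, 2 h room temperature, fluorescence read.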

Experiment [11] shares this target. In words: qHTS assay to identify small molecule antagonists of the peroxisome proliferator-activated receptor delta (PPARd) signaling pathway (AID 743215; active = well fitted inhibition curve with a large enough effect in the signal ratio in the repeat runs, not every such curve was filed as active; the % refers to the signal ratio;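 also: cells stimulated with agonist L165041 at 300 nM final during compound exposure; series mostly up to about 62 µM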). The method, boiled down: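 With L165041 present at 300 nM final, compounds were incubated 17 h at 37 C on PPARd UAS-bla HEK293H cells. A FRET-based beta-lactamase substrate was then applied for 2 h at room temperature and fluorescence intensity recorded.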

The target of experiment [12] is Bile acid receptor (Homo sapiens) (UniProt Q96RI1). The experiment can be described thus: qHTS assay to identify small molecule antagonists of the farnesoid-X-receptor (FXR) signaling pathway (AID 743217; active = well fitted inhibition curve with a large enough effect in the signal ratio in the repeat runs, not every such curve was filed as active; the % refers to the signal ratio; also: potency is read from the fitted curve at half-maximal effect). The method, boiled down:
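In this cell-based antagonist screen, inhibition of CDCA-driven (50 uM final) UAS-beta-lactamase expression in HEK 293T cells was measured by FRET fluorescence following 16 h compound exposure at 37 °C.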

Experiment [13] can be described thus: qHTS assay to identify small molecule agonists of the farnesoid-X-receptor (FXR) signaling pathway - cell viability counter screen (AID 743218). Also: nearly all actives have a fitted effect of over 45% in size. The procedure, abridged: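 After 16 h at 37 C with test compounds, FXR-bla HEK 293T cells were given LiveBLAzer B/G substrate for 2 h at RT and then CellTiter-Glo; luminescence was taken after 30 min.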
Experiment [14] deals with Bile acid receptor (Homo sapiens) (UniProt Q96RI1). In words: qHTS assay to identify small molecule agonists of the farnesoid-X-receptor (FXR) signaling pathway (AID 743220; active = well fitted activation curve with a large enough effect in the signal ratio in the repeat runs, not every such curve was filed as active; the % refers to the signal ratio). The method, boiled down: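 Beta-lactamase reporter under UAS control in GeneBLAzer FXR HEK 293T cells (5000/well) measured with LiveBLAzer FRET substrate after 2 h at room temperature. Compound exposure lasted 16 h at 37C.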
Chain of Bile acid receptor (Homo sapiens) (Q96RI1 whole entry, looked up): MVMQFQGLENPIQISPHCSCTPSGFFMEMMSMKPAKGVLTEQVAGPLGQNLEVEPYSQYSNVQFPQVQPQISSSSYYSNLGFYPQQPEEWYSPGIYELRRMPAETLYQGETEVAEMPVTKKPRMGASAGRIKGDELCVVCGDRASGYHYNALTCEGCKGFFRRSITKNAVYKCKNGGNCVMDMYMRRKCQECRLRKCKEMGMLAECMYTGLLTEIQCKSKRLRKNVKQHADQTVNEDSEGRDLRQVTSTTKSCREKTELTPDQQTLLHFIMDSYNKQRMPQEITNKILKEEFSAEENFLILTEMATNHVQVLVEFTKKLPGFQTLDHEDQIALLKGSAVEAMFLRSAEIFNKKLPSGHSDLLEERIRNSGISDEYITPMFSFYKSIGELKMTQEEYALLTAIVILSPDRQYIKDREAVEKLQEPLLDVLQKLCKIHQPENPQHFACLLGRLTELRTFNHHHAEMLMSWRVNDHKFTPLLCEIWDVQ

A short description of experiment [15]: qHTS assay to identify small molecule antagonists of the farnesoid-X-receptor (FXR) signaling pathway - cell viability counter screen (AID 743221; active = well fitted cell-killing curve with a large enough effect in the repeat runs, not every such curve was filed as active; also: nearly all actives have a fitted effect of over 50% in size). The procedure, abridged: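 CellTiter-Glo, 30 min RT, luminescence; same wells as the LiveBLAzer FRET read. Cells: FXR-UAS-bla HEK 293T. Treatment: compound with chenodeoxycholic acid 50 uM final, 16 h at 37 C.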

A short description of experiment [16]: qHTS assay to identify small molecule agonists of the peroxisome proliferator-activated receptor delta (PPARd) signaling pathway - cell viability counter screen (AID 743211). Also: nearly all actives have a fitted effect of over 55% in size. The procedure, abridged: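 Multiplexed format: after the 2 h room-temperature LiveBLAzer B/G FRET step, CellTiter-Glo was added to the same wells. Luminescence after 30 min gave cell viability; compound exposure was 17 h at 37C.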

Experiment [17] is described as follows: qHTS assay to identify small molecule antagonists of the peroxisome proliferator-activated receptor delta (PPARd) signaling pathway - cell viability counter screen (AID 743213). Also: nearly all actives have a fitted effect of over 50% in size. The method, boiled down:
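In this counter screen, HEK293H cells carrying a UAS-beta-lactamase reporter are co-treated with test compounds and 300 nM L165041 (final) for 17 h at 37 C; cell viability is quantified by CellTiter-Glo luminescence.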

The target of experiment [18] is Vitamin D3 receptor (Homo sapiens) (UniProt P11473). In words: qHTS assay to identify small molecule agonists of the vitamin D receptor (VDR) signaling pathway (AID 743222; calls by dose curve). The procedure, abridged: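 VDR-bla cells were seeded, left 4 h, treated with compounds in DMSO for 16 h, incubated 2 h at RT with B/G FRET substrate, and read for fluorescence.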
Chain of Vitamin D3 receptor (Homo sapiens) (P11473 whole entry, looked up): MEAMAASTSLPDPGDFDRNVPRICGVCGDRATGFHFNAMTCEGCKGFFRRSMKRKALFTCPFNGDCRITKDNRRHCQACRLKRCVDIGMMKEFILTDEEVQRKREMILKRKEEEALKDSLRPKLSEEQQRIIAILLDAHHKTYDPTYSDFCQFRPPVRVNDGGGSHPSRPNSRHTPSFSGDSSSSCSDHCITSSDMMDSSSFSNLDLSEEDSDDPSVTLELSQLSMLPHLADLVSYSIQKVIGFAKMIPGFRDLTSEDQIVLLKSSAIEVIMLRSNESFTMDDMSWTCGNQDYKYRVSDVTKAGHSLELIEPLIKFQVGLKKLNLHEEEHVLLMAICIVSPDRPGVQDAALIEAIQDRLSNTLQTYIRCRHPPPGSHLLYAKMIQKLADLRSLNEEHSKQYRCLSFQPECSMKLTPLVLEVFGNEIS
Experiment [19] has the same target. In words: qHTS assay to identify small molecule antagonists of the vitamin D receptor (VDR) signaling pathway (AID 743223; active = well fitted inhibition curve with a large enough effect in the signal ratio in the repeat runs, not every such curve was filed as active; the % refers to the signal ratio). The procedure, abridged: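 After VDR-bla cells are plated and left 4 h at 37C, DMSO-dissolved compounds and 3 nM (final) calcitriol agonist are added. Incubation continues 16 h at 37C; FRET beta-lactamase substrate then develops 2 h at room temperature.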

Experiment [20] is described as follows: qHTS assay to identify small molecule that activate the aryl hydrocarbon receptor (AhR) signaling pathway - cell viability counter screen (AID 743086).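 Also: HepG2 liver cells carrying the AhR DRE luciferase reporter; series mostly up to about 70 µM; nearly all actives have a fitted effect of over 45% in size.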 The method, boiled down: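 HepG2-AhR-luc (HG2L7.5c1) cells, 4000/well, were preincubated 5 h at 37C, exposed to compound in qHTS format for 24 hr at 37C, then given CellTiter-Fluor for 30 min; viability was read as fluorescence in the reporter wells.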

Results filed as inconclusive are left out. Activity calls are given as the source filed them. Unless noted, calls follow the shape of the dose curve; as a rule, active = well fitted curve in the direction sought with a large enough effect in the repeat runs; inconclusive = weak or mixed curves; inactive = no such curve, though single readings can be large; an effect the other way counts as inactive or inconclusive.

Chain of Peroxisome proliferator-activated receptor delta (Homo sapiens) (Q03181 whole entry, looked up): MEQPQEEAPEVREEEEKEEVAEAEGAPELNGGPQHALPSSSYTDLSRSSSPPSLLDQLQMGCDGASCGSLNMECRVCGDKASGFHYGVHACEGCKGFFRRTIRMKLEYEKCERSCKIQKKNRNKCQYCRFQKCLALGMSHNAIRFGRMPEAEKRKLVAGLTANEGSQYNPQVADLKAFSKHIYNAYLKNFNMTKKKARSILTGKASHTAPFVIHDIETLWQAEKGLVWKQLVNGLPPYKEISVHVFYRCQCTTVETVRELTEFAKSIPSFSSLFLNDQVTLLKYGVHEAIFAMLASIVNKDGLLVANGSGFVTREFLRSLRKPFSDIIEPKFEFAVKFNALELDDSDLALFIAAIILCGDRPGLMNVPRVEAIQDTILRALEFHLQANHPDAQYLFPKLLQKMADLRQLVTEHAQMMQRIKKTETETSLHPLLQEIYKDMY

Turning to `Cn1cc[n+](C)c1` (tested in a mixture with another compound), the Potency result in experiment [1], in experiment [2], in experiment [3], in experiment [4], in experiment [5] and in experiment [6] was “inactive” each time. Further, the Potency entry in experiment [7], in experiment [8], in experiment [11], in experiment [12], in experiment [13] and in [15] was “inactive” throughout. Further, the call in experiment [9], in experiment [10] and in experiment [14] was inactive.

Take `O=Cc1ccc2c(c1)OCO2`: the Potency result in [1], in experiment [2], in experiment [3], in experiment [5], in experiment [6] and in [7] was “inactive” each time. The Potency entry in experiment [8], in experiment [16], in experiment [17], in experiment [11], in [12] and in experiment [13] was “inactive” in each case. Also, in experiment [15], the Potency entry is “inactive”. Besides, the compound was called inactive in experiment [10], in experiment [14], in [18] and in experiment [19].

Turning to `CCCC(Cn1cncn1)c1ccc(Cl)cc1Cl` (configuration not stated), the Potency entry in experiment [1], in experiment [2], in experiment [20], in experiment [7], in [17] and in [11] was “inactive” throughout. Besides, the Potency result in experiment [13] and in experiment [15] was “inactive” in each case. For the same compound, the outcome in experiment [9], in experiment [10], in [14] and in [18] was inactive.

For the compound `CCc1ccc(C(=O)NN(C(=O)c2cc(C)cc(C)c2)C(C)(C)C)cc1`, the Potency was 6.86 µM (active) in [1], 61.1 µM (active) in experiment [6] and 54.9 µM (active) in [12]. Besides, the Potency result in experiment [2], in experiment [3], in experiment [4], in [5], in experiment [7] and in [8] was “inactive” in each case. For the same compound, the Potency entry in experiment [17], in experiment [11] and in experiment [15] was “inactive” in each case. For the same compound, the call in [9], in experiment [10], in [18] and in experiment [19] was inactive.

Take `Cc1ccccc1CCl`: the Potency entry in [1], in [2], in experiment [3], in experiment [4], in experiment [5] and in experiment [7] was “inactive” in each case. Further, the Potency result in [8], in experiment [16], in [17], in experiment [11], in experiment [13] and in [15] was “inactive” in each case. For the same compound, the call in experiment [9], in [10] and in [18] was inactive.

Consider `CC(Cl)C(C)Cl` (configuration not stated), for which the Potency entry in experiment [1], in experiment [2], in experiment [3], in experiment [4], in experiment [6] and in [7] was “inactive” throughout. Further, the Potency entry in [8], in experiment [16], in [17], in [11], in experiment [12] and in experiment [13] was “inactive” each time. Moreover, the Potency result in [15] is “inactive”. Also, the result in experiment [10] and in [14] was inactive.

Turning to `C=COC(C)=O`, the Potency entry in [1], in [2], in [3], in experiment [4], in experiment [5] and in [6] was “inactive” throughout. Also, the Potency entry in experiment [7], in experiment [8], in [17], in experiment [13] and in [15] was “inactive” in each case. The compound was classed as inactive in [9] and in experiment [18].

Regarding `N#Cc1cc(I)c(O)c(I)c1`, the Potency entry in [1], in experiment [2], in experiment [20], in [8], in [11] and in experiment [15] was “inactive” throughout. For the same compound, in experiment [9], the call was inactive.

Regarding `C=CCC1([C@H](C)CCC)C(=O)NC(=O)NC1=O`, the Potency result in experiment [1], in experiment [2], in experiment [3], in experiment [4], in experiment [5] and in experiment [7] was “inactive” in each case. For the same compound, the Potency entry in [8], in [16], in experiment [17], in [11], in [12] and in experiment [15] was “inactive” in each case. Moreover, the outcome in [9], in [10], in [14], in experiment [18] and in [19] was inactive.

Source of the values: PubChem BioAssay (Tox21).
